# Assay outcomes as filed in PubChem.
# JMJD2A Tudor inh: qHTS Assay for Inhibitors of JMJD2A-Tudor Domain. Lysine-specific demethylase 4A (Homo sapiens), O75164. AlphaScreen JMJD2A-Tudor / H3K4me3 peptide binding. Potency, µM (series often up to 114 µM), for inactives: top-dose activity change, negative = inhibition, hits mostly inhibitors. 390,000 compounds, 4.4% hits. AID 504339, 2011; also: % is scaled to controls: 0 for no effect and ±100 for the full control effect; nearly all actives have a fitted effect of over 50% in size
# HP1b chromo inh: HTS for Inhibitors of HP1-beta Chromodomain Interactions with Methylated Histone Tails; AID 540317, 2011; 390,000 compounds, 0.56% hits; AlphaScreen HP1-beta / biotin-H3K9me3 peptide binding; Potency, µM (titrated, usually from 114 µM), for inactives: top-dose activity change, negative = inhibition, usual class: inhibitors; Chromobox protein homolog 1 (Homo sapiens), P83916; also: nearly all actives have a fitted effect of over 70% in size
# Target sequence (P83916 whole entry, looked up): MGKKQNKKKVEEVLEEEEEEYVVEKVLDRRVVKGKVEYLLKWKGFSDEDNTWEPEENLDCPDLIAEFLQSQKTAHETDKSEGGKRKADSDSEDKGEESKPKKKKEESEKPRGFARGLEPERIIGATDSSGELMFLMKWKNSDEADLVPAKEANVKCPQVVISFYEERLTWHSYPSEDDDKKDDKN
#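 Compound inhibition of the preformed complex between 50 nM HP1-beta and 50 nM biotinylated H3K9me3 peptide was read by AlphaScreen. Buffer was PBS pH 7.4 with 0.01% Tween-20. Incubations ran 30 min at room temperature, with 10 ug/mL donor/acceptor beads.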
# G9a block: qHTS Assay for Inhibitors of Histone Lysine Methyltransferase G9a; Histone-lysine N-methyltransferase EHMT2 (Homo sapiens), Q96KQ7; G9a H3K9 monomethylation, AlphaScreen, 2 h; AID 504332, 2011; 350,000 compounds, 8.8% hits; Potency, µM (titrated, usually from 102 µM), without a hit: at the highest dose activity, negative = inhibition, hits mostly inhibitors; also: % is scaled to controls: 0 for no effect and ±100 for the full control effect; nearly all actives have a fitted effect of over 75% in size
#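 Chemiluminescent proximity detection of H3K9 monomethylation, read after 10 min bead incubation in the dark. Reaction: 20 nM G9a, 500 nM biotin-H3K9 peptide, 20 uM SAM cofactor, 2 h, room temperature, following 15 min enzyme-compound preincubation.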
# BAZ2B block: qHTS Assay for Inhibitors of BAZ2B; Bromodomain adjacent to zinc finger domain protein 2B (Homo sapiens), Q9UIF8; AlphaScreen BAZ2B-H3K14Ac peptide displacement; Potency, µM (highest dose often 114 µM), without a hit: top-dose activity change, negative = inhibition, actives largely listed as inhibitors; 360,000 compounds, 4.4% hits; also: % is scaled to controls: 0 for no effect and ±100 for the full control effect; nearly all actives have a fitted effect of over 60% in size
#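 AlphaScreen displacement: compounds (up to 110uM) incubated 30 min at room temperature with a preformed 50 nM BAZ2B/50 nM biotinylated H3K14Ac peptide complex in PBS pH 7.4 with Tween-20. Donor and acceptor beads at 10 ug/mL final added, 20 min light-protected before reading.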
# VDR inh: Inhibitors of the vitamin D receptor (VDR): qHTS | Potency, µM, for the others: max response, negative = inhibition, usual class: inhibitors | Vitamin D3 receptor (Homo sapiens), P11473 | VDR-SRC2-3 peptide fluorescence polarization, 2 h | 400,000 compounds, 0.93% hits; also: % is scaled to controls: 0 for no effect and ±100 for the full control effect
# Target sequence (P11473 whole entry, looked up): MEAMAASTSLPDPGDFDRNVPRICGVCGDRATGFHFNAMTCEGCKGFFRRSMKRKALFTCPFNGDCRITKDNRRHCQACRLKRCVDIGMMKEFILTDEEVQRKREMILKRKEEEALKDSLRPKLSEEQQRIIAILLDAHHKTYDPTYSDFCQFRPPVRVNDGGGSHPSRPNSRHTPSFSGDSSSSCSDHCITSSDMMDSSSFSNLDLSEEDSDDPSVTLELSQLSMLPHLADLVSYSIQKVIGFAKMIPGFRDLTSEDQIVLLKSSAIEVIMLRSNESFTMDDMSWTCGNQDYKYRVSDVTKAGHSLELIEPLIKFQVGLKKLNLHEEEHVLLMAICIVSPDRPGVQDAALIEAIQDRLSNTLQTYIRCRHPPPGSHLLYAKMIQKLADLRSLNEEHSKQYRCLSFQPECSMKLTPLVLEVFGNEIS
#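 Signal is fluorescence polarization, reporting how far test compounds block the interaction of VDR with the SRC2-3 coregulator peptide after a 2 h room-temperature incubation.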
# PLK1 PBD block: qHTS for Inhibitors of PLK1-PDB (polo-like kinase 1 - polo-box domain): Primary Screen; AID 720504, 2013; Plk1 PBD binding of FITC phosphopeptide, fluorescence polarization; Serine/threonine-protein kinase PLK1 (Homo sapiens), P53350; 360,000 compounds, 2.8% hits; Potency, µM, inactives show max response, negative = inhibition, most hits filed as inhibitors; also: series mostly up to about 57 µM; % is scaled to controls: 0 for no effect and ±100 for the full control effect; nearly all actives have a fitted effect of over 65% in size
# * = called active by the depositor; u = inconclusive; x = no result given; [ ] = remark or other dose. Compounds with a hit are over-represented: about 11% of the library has one in this group of screens. Calls follow the shape of the dose curve; as a rule, active = well fitted curve in the direction sought with a large enough effect; inconclusive = small, poorly fitted or top-dose-only effect, or another doubt; inactive = no such curve, though single readings can be large; an effect the other way counts as inactive or inconclusive. Potency is read from the fitted curve at half-maximal effect.
SMILES,JMJD2A Tudor inh,HP1b chromo inh,G9a block,BAZ2B block,VDR inh,PLK1 PBD block
CSc1nc2cc(Oc3cccc(Cl)c3Cl)c(Cl)cc2[nH]1,-10%,37%,u,-21%,20%,-3%
CC(=O)c1ccc(NC(=S)NC(C)c2ccc(Cl)cc2Cl)cc1 (stereo not drawn),-27%,10%,6%,u,-13%,-7%
Cc1ccc(N(CC(=O)Nc2ccc(F)cc2F)S(=O)(=O)c2cccs2)cc1,-14%,43%,-3%[59 µM],x,5%,x
CNCCCCOc1ccc(C(C)(C)C)cc1Cl,5.6µM*,u,14µM*,u,1%,-14%
Cn1c(SCC(=O)O)nnc1-c1ccc(NC(=O)c2ccc(Cl)c(Cl)c2)cc1,-8%,24%,50µM*,-1%,-4%,-18%
S=C(NCCc1ccccc1)Nc1c(Cl)cccc1Cl,1%,56%,u,-7%,-20%,27µM*
Cc1c(C#N)c(NC(=O)CCl)n(Cc2cccs2)c1C,-16%,26%,50µM*,-27%,-26%,-11%
COC(=O)COc1ccc(-c2nccc(-c3ccccn3)n2)cc1,-8%,19%,18%,-2%,4%,-4%
O=C(/C=C/c1ccc(F)cc1)NC(=S)NNC(=O)c1cnccn1,7.9µM*,2%,50µM*,2.8µM*,-9%,-5%
CCOC(=O)C1=C(CSc2nc(CC)c(C)cc2C#N)OC(N)=C(C#N)C1c1ccc(OC)cc1 (stereo not drawn),32µM*,21%,4.5µM*,-25%,52%,u
O=C(O)c1ccccc1NS(=O)(=O)c1ccc(NN=Cc2cccc(Cl)c2)c([N+](=O)[O-])c1,18µM*,79µM*,x,x,u,u
CCc1cccc(CC)c1NC(=O)Cn1nnc2sc3c(c2c1=O)CCCC3,-12%,33%,17%[59 µM],-1%,-22%,x
CCO[C@@H]1OC(C(N)=O)=C[C@H](c2ccc3c(c2)OCO3)[C@H]1CCCO,-17%,20%,5%[59 µM],-1%,-1%,-5%
Cc1ccc(-c2ccc(CCC(=O)O)n2-c2ccc(C)c(Cl)c2)cc1,u,-19%,13µM*,u,u,x
Cc1cc(NC(=O)CSc2nnc(-c3ccc(Br)o3)n2Cc2ccccc2)no1,-11%,21%,-48%[59 µM],-18%,9%,-8%
Cc1nn2c(-c3cccc(NC(=O)c4ccccc4)c3)nnc2c2ccccc12,-10%,35%,-1%[59 µM],4%,-4%,x
COc1cc(Cc2nccc3cc(OC)c(OC)cc23)c(S(=O)(=O)O)cc1OC,-8%,-29%,7%,5%,-5%,-6%
Cc1sc2nc(CC(=O)N3CCCC3)[nH]c(=O)c2c1C,1%,-9%,28µM*,-1%,-28%,u
Cc1cc(C)n2nc(C(=O)NCc3ccccc3)nc2n1,4%,22%,6%[12.7 µM],9%,1%,-6%
COc1ccc(N2CCN(C(=O)C3CCN(c4nc5ccc(C)cc5[nH]4)CC3)CC2)cc1,-26%,9%[57 µM],u,-31%,6%,x
CCC(=O)NC(c1cc(Cl)c2ccccc2c1O)C1CC1 (stereo not drawn),-8%,41%,-1%[0.501 µM],-5%,-6%,x
C(=C\c1sc(Nc2ccccc2)n[n+]1-c1ccccc1)/c1ccccc1,56µM*,u,x,x,u,u
Cc1ccc(-c2nc3ccccn3c2Nc2ccc3c(c2)OCO3)cc1,25µM*,u,10µM*,18µM*,-5%,x
CSc1ccccc1NC(=O)Nc1cccc2ccccc12,3%,26%,79µM*,18%,-1%,-9%
COc1ccc(Nc2nnc(SCC(=O)Nc3ccc4[nH]c(=O)[nH]c4c3)s2)cc1,-26%,18%,16µM*,-5%,-3%,-28%
SMILES,JMJD2A Tudor inh,HP1b chromo inh,G9a block,BAZ2B block,VDR inh,PLK1 PBD block
CC(C)N(C(=O)CSc1nnc(CN2CCCCCC2=O)n1-c1ccccn1)C(C)C,89µM*,u,u,-27%,-1%,-9%
O=C(O)c1ccc(N=Nc2c(O)ccc3ncccc23)cc1,7.9µM*,u,10µM*,1.6µM*,-10%,-14%
O=C(N/N=C(\Cc1ncc[nH]1)c1ccccc1)c1ccncc1,40µM*,47%,-23%,8.9µM*,-12%,-17%
COc1cc(NC(=O)C2CC2)c(OC)cc1NC(=O)CCC(=O)NC1CCN(Cc2ccccc2)CC1,-15%,20%,40µM*,-4%,-13%,-28%
COC(=O)CCC(=O)N1CCC(Oc2cccc(C(=O)NCc3ccccn3)c2)CC1,x,x,x,x,x,-1%
[O-]/C(=C(\C(=S)Nc1cccc2ccccc12)[n+]1ccccc1)c1ccc(OC(F)F)cc1,-29%[57.1 µM],-24%,45µM*,35µM*,-19%,-22%
COc1cc(-c2noc(-c3ccc(NC4CCCC4)c([N+](=O)[O-])c3)n2)cc(OC)c1OC,-1%,44%,-50%[59 µM],-3%,13%,x
CC(=O)/C(=N/Nc1ccccc1Cl)Sc1nnc(C(O)c2ccccc2)n1-c1ccccc1 (stereo not drawn),u,21%,10µM*,-3%,-17%,-27%
CC(=O)NC(c1ccc(C(C)C)cc1)c1ccc2cccnc2c1O (stereo not drawn),56µM*,35%,20%,u,-12%,-17%
Cc1ccc(NC(=O)CCC(=O)NNS(=O)(=O)c2ccccc2)c(C)c1,-22%[11.4 µM],-6%,50µM*,-4%[57.1 µM],-11%,6.7µM*
CC(=O)Nc1cccc(NC(=O)CSc2nnc(Cc3cccn3C)n2-c2ccc(F)cc2)c1,u,-14%,u,u,7%,-2%
CCOC(=O)c1cnc(-n2nc(C)cc2C)nc1Nc1ccc2c(c1)OCO2,x,x,u,-25%,x,x
Cc1cc2nc3c(=O)n(C)c(=O)n(C)c3nc2cc1N=CN(C)C,-12%,16%,16µM*,3%,14%,x
CCOc1ccc(-n2c(=O)c3c4c(sc3n(CC(=O)NC(C)CC)c2=O)CCCC4)cc1 (stereo not drawn),-12%,17%,1%[59 µM],5%,-3%,x
CCOc1ccccc1C(=O)NCC(=O)N1CCN(Cc2ccc3c(c2)OCO3)CC1,2%,41%,23%[12.7 µM],-3%,1%,5%
O=c1[nH]c2cc([N+](=O)[O-])cc([N+](=O)[O-])c2[nH]c1=O,x,x,x,x,-2%,x
CC(=O)c1cccc(NC(=O)c2ccc(C)o2)c1,u,25%,1%,-3%,-17%,30µM*
